PubChem BioAssay (Tox21)
Records with an inconclusive call do not appear. Unmarked numbers belong to inactive results. Calls of active or inactive are those of the source. Calls follow the shape of the dose curve; as a rule, active = well fitted activation curve with a large enough effect in the signal ratio in the repeat runs (not every such curve was filed as active); inconclusive = weak or mixed curves, or effect the other way; inactive = flat fitted curve, though single readings scatter; the % refers to the signal ratio.

Each compound was assayed against Bile acid receptor (Homo sapiens) (UniProt Q96RI1) (assay: qHTS assay to identify small molecule agonists of the farnesoid-X-receptor (FXR) signaling pathway (AID 743220)). Conditions: HEK293T FXR-UAS-bla, beta-lactamase FRET ratio, 16 h; series mostly up to 62.6 µM.
Excerpt: National Center for Advancing Translational Sciences [NCATS]
NIH Chemical Genomics Center [NCGC]
U.S. Environmental Protection Agency [EPA]
National Institutes of Environmental Health Sciences [NIEHS]
National Toxicology Program [NTP]
U.S. Food and Drug Administration [FDA]
The farnesoid-X-receptor (FXR), a nuclear hormone receptor, is highly expressed in liver, intestine, kidney and adrenal cortex. Natural ligands of FXR are the bile acids (Cholic acid, Chenodeoxy cholic acid etc). FXR is an important regulator of diverse metabolic pathways, including the bile acid homeostasis, lipid and glucose metabolisms. FXR regulates the expression of target genes by binding either as a monomer or as a heterodimer with the retinoid X receptor (RXR). Numerous studies have reported that FXR exerts protective function during cholestasis, diabetes, liver regeneration, and cancer. To identify compounds that activate FXR signaling, GeneBLAzer FXR-UAS-bla HEK 293T cell line (Invitrogen, Carlsbad, CA) containing a beta-lactamase reporter gene under the control of a UAS response element was used to screen the Tox21 10K compound library.
Tox21 Assay Protocol Summary:
FXR-bla cells were dispensed at 5000 cells/5uL/well in 1536-well black wall/clear bottom plates using a Multidrop Combi (Thermo Fisher Scientific, Waltham, MA) dispenser. After the assay plates were incubated at 37C and 5% CO2 for 5 h, 23 nL of compounds dissolved in DMSO, positive controls or DMSO only was transferred to the assay plate by a Pintool station (Kalypsys, San Diego, CA). The assay plates were incubated at 37C for 16 h. After 1 uL of LiveBLAzerTM B/G FRET substrate was added using a Bioraptr Flying Reagent Dispenser (FRD) workstation (Beckman Coulter, Indianapolis, IN), the plates were incubated at room temperature for 2 h, and fluorescence intensity was measured by an Envision plate reader (PerkinElmer, Shelton, CT).
% is scaled to controls: 0 for no effect and ±100 for the full control effect.

Chain of Bile acid receptor (Homo sapiens) (Q96RI1 whole entry, looked up): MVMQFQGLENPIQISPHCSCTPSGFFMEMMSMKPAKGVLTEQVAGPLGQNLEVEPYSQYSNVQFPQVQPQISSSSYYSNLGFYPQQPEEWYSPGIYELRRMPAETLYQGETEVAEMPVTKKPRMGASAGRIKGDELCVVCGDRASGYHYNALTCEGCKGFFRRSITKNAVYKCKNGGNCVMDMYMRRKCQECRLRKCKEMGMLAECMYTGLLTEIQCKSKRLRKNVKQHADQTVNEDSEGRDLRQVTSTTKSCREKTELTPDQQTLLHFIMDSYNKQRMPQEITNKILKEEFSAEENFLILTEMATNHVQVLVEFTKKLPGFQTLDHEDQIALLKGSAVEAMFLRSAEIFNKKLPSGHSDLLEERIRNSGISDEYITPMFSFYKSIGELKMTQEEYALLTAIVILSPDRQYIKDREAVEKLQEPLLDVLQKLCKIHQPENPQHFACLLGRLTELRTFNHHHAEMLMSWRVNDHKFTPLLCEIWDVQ

Which outcome does the source give for `O=C1CC2CC1C1CCCC21` (stereo not given) here?
Its outcome is “inactive”.

For `CCCCCSCCCCC`, which outcome is on record?
Its outcome is “inactive”.

Which outcome does the source give for `CC(=O)N(CC(O)CO)c1c(I)c(C(=O)NCCO)c(I)c(C(=O)NCC(O)CO)c1I` (stereo not given) here?
Its outcome is “inactive”.

`NC(CSCC(=O)O)C(=O)O` (stereo not given) was tested. Which outcome did it give?
Its outcome is “inactive”.

For `C[C@](N)(Cc1ccc(O)cc1)C(=O)O`, which activation is on record?
Its activation is 1.44% [at 5.95 µM].

How did the outcome turn out when `CC(=O)OCC(=O)[C@@]1(O)CCC2C3CCC4=CC(=O)CC[C@]4(C)C3[C@@H](O)C[C@@]21C` (stereo not given in full) was run?
Its outcome is “inactive”.

Which outcome does the source give for `CCOC(=O)CCC(C)=O` here?
The outcome was “inactive”.

How did the outcome turn out when `CO/N=C(/C(=O)N[C@@H]1C(=O)N2C(C(=O)OCOC(=O)C(C)(C)C)=C(C)CS[C@H]12)c1csc(N)n1` was run?
The outcome was “inactive”.

How did the outcome turn out when `CCOC(C)(C)C` was run?
The outcome was “inactive”.

For `CCN(CC)CCOCCOC(=O)C1(c2ccccc2)CCCC1`, which outcome is on record?
The outcome was “inactive”.

`CCCN1CCCC[C@H]1C(=O)Nc1c(C)cccc1C` was tested. Which outcome did it give?
Its outcome is “inactive”.

With `CCn1ccnc1CC1COc2ccccc2O1` (stereo not given) as the compound, how does the outcome read?
Its outcome is “inactive”.

With `COC(=O)C1=C(C)NC(C)=C(C(=O)OC)C1c1ccccc1[N+](=O)[O-]` as the compound, how does the outcome read?
The outcome was “inactive”.

For `CCCCCCOC(=O)CCCCC(=O)OCCCCCC`, which outcome is on record?
The outcome was “inactive”.

With `CC(=O)c1ccccc1O` as the compound, how does the outcome read?
The outcome was “inactive”.

`COc1c(N2C[C@@H]3CCCN[C@@H]3C2)c(F)cc2c(=O)c(C(=O)O)cn(C3CC3)c12` was tested. Which outcome did it give?
Its outcome is “inactive”.

How did the activation turn out when `NCCCNCCSP(=O)(O)O` was run?
The activation was 0.213% [at 13.2 µM].

Which outcome does the source give for `CN1CC(=O)NC1=N` here?
The outcome was “inactive”.

Which outcome does the source give for `C=C[Si](OC(=C)C)(OC(=C)C)OC(=C)C` here?
Its outcome is “inactive”.

Which outcome does the source give for `Cc1c(O)cccc1O` here?
Its outcome is “inactive”.

For `C=CCS(=O)(=O)O`, which outcome is on record?
Its outcome is “inactive”.

How did the outcome turn out when `CN(C)CCCSc1ccccc1NC(=O)/C=C/c1ccccc1` was run?
The outcome was “inactive”.

`CC(C)NC(=O)NC(C)C` was tested. Which outcome did it give?
The outcome was “inactive”.

For `O=C(CCCN1CCC(O)(c2cccc(C(F)(F)F)c2)CC1)c1ccc(F)cc1`, which outcome is on record?
Its outcome is “inactive”.

How did the outcome turn out when `CCCCCCCCCCCCCCCCC` was run?
Its outcome is “inactive”.

With `COc1ccc2c(c1)CCCC2=O` as the compound, how does the outcome read?
The outcome was “inactive”.

For `Nc1c[n+](N2CCOCC2)no1`, which outcome is on record?
The outcome was “inactive”.

Which outcome does the source give for `CC(=O)CC(C)C` here?
Its outcome is “inactive”.

`CN1CCC(=C2c3ccccc3CC(=O)c3sccc32)CC1` was tested. Which outcome did it give?
Its outcome is “inactive”.

How did the outcome turn out when `CN1CCN(c2cc3c(cc2F)c(=O)c(C(=O)O)cn3-c2ccc(F)cc2)CC1` was run?
The outcome was “inactive”.

Which outcome does the source give for `NC(=O)c1ccc(N)cc1` here?
The outcome was “inactive”.

`CC(C)(C)NCCNC(C)(C)C` was tested. Which outcome did it give?
Its outcome is “inactive”.

For `COC(C)(C)CCCC(C)CC=O` (stereo not given), which outcome is on record?
The outcome was “inactive”.

How did the outcome turn out when `CC(C(=O)O)c1ccc(CC2CCCC2=O)cc1` (stereo not given) was run?
The outcome was “inactive”.

For `COC(=O)CCSCCC(=O)OC`, which outcome is on record?
The outcome was “inactive”.

With `Cc1ccc(C#N)cc1` as the compound, how does the outcome read?
The outcome was “inactive”.

`CO[Si](CCCOCC1CO1)(OC)OC` (stereo not given) was tested. Which outcome did it give?
The outcome was “inactive”.

`CCO[Si](CCC1CCC2OC2C1)(OCC)OCC` (stereo not given) was tested. Which outcome did it give?
Its outcome is “inactive”.

With `Cc1nc2c([nH]1)c(=O)n(C)c(=O)n2Cc1ccco1` as the compound, how does the outcome read?
Its outcome is “inactive”.

Which outcome does the source give for `COCCc1ccc(OCC(O)CNC(C)C)cc1` (stereo not given) here?
The outcome was “inactive”.
